# For some assays here: Results with a measured potency or affinity are listed apart. Active and inactive are the calls of the source. Unless noted, how the calls were made is not given here.
# Legend:
# [1] = signal quenchers or enhancers, Cy5 substrate/SSB – biochemical, NIH Clinical Collection, E. coli SSB, artefact control for HCV NS3 helicase inhibitor project (AID 743268); details: Cy5-oligo bound E. coli SSB, fluorescence interference
# [2] = tested on: Hepatitis C virus NS3 helicase; experiment: blockers of NS3h binding to DNA – biochemical, fluorescence polarization, NIH Clinical Collection, primary screen (AID 743270); details: NS3 helicase binding to Cy5-dT15 DNA, stronger effect = higher value, concentration not given here
# [3] = target: Single-stranded DNA-binding protein (Escherichia coli (strain K12)) (UniProt P0AGE0); experiment: SSB-ssDNA binding inhibitors – biochemical, fluorescence polarization, NIH Clinical Collection, counter-screen for HCV NS3 helicase inhibitor project (AID 743271; in the data active means inhibition above about 28%); details: E. coli SSB-DNA binding, stronger effect = higher value, concentration not given here
# [4] = compounds distorting NS3 helicase fluorescence signal – biochemical, NIH Clinical Collection, artefact control for HCV NS3 helicase inhibitor project (AID 743272); details: fluorescence interference counterscreen, HCV NS3 helicase assay; stronger effect = lower value;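 further: HCV NS3 helicase with a Cy5 labelled single stranded DNA probe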
# [5] = chitosan synthesis blockers in C. neoformans – flow cytometry, Cibacron Brilliant Red staining (AID 1347148); details: Cryptococcus neoformans chitosan, stronger effect = lower value; at 10 µM unless noted;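 further: compound exposure lasted three days at 37 degrees C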
# [6] = tested on: Aerobactin synthetase IucA (Klebsiella pneumoniae hvKP1); experiment: IucA enzyme inhibition, primary screen, biochemical, Spectrum library (AID 1346200); details: malachite green pyrophosphate, A620, at 8 µM, stronger effect = lower value;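 further: 100% = wells without compound and 0% = wells lacking enzyme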
# [7] = growth inhibition, single agents and combos, LFS_MB_1R, cell-based, cisplatin or BGB combos, synergistic combos for chromothripsis tumors (AID 1671452; in the data active means inhibition above about 80%;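 further: cells exposed for 96 hours before readout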); details: LFS_MB_1R medulloblastoma cells, stronger effect = higher value
# [8] = growth inhibition, single agents and combos, CRL2098, cell-based, BGB or cisplatin IC20 combos, synergistic combos for chromothripsis tumors (AID 1671454; in the data active means inhibition above about 80%;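 further: cells exposed for 96 h before readout; 0% = vehicle DMSO and 100% = killing by high DMSO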); details: CRL2098 osteosarcoma cells, drug combinations, stronger effect = higher value
# [9] = growth inhibition, single agents and combos, HD-MB03, cell-based, BGB or cisplatin IC20 combos, synergistic combos for chromothripsis tumors (AID 1671455; in the data active means inhibition above about 83%;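 further: 0% = vehicle DMSO and 100% = high DMSO as cytotoxic control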); details: HD-MB03 medulloblastoma cells, stronger effect = higher value
# [10] = growth inhibition, single agents and combos, UWB1.289, cell-based, BGB or cisplatin combos, synergistic combos for chromothripsis tumors (AID 1671456; in the data active means inhibition above about 80%;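 further: cells exposed to compound for four days; 0% = vehicle DMSO and 100% = killing by high DMSO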); details: UWB1.289 ovarian carcinoma cells, stronger effect = higher value
# [11] = growth inhibition, single agents and combos, LFS_MB_2R, cell-based, cisplatin combos, synergistic combos for chromothripsis tumors (AID 1671457; in the data active means inhibition above about 80%;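 further: cells exposed to compound for four days before readout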); details: LFS_MB_2R medulloblastoma cells, stronger effect = higher value
# [12] = UWB1.289_BRCA1 ovarian cancer growth, cell-based, BGB or cisplatin combinations (AID 1671459; in the data active means inhibition above about 80%); details: UWB1.289 BRCA1 ovarian carcinoma, drug combinations, stronger effect = higher value
# [13] = drug combination toxicity in non-malignant astrocytes – cell-based, BGB or cisplatin IC20 combos, cytotoxicity control for chromothriptic childhood tumor combination screen (AID 1671460; in the data active means inhibition above about 80%;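 further: cells exposed to compounds for 96 hours before viability readout; 0% = vehicle and 100% = killing control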); details: Human astrocytes, viability inhibition, drug combinations, at 0.5 µM, stronger effect = higher value
# [14] = RCMB18 cell growth, single agent and combined, cisplatin and BGB IC40 combos (AID 1671462; in the data active means inhibition above about 80%;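 further: cells exposed to compound for four days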); details: RCMB18 medulloblastoma cells, stronger effect = higher value
# [15] = CRL1545 cell growth, single agent and combined, cisplatin and BGB IC20 combos (AID 1671464; in the data active means inhibition above about 80%;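 further: cells exposed to compound for 96 hours before readout; 0% = vehicle DMSO and 100% = high DMSO killing control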); details: CRL1545 osteosarcoma cells, stronger effect = higher value
# [16] = blockers of polyQ-driven CASP3 activation – cell-based (AID 1583); details: polyglutamine-induced caspase-3 activation, cell assay; stronger effect = higher value;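 tested at 10 µM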
# [17] = yeast 75Q aggregation reduction – 75Q-TubU reporter (AID 1593); details: Yeast 75Q polyglutamine aggregation reporter
# [18] = restoration of touch response, mutant HTT neurons – whole organism, C. elegans mechanosensory neurons, N-terminal huntingtin (AID 1599); details: C. elegans polyQ-huntingtin mechanosensory neurons, stronger effect = higher value
# [19] = blockers of cytochrome c efflux from mitochondria – biochemical, purified mitochondria (AID 1603); details: stronger effect = lower value;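 further: mouse liver mitochondria challenged with calcium chloride; signal normalized to the plate average as 100%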
# [20] = polyglutamine aggregate formation blockers (AID 1604); details: polyglutamine-induced protein aggregation inhibition assay; stronger effect = higher value; tested at 2.5 µM
# [21] = measured here: combination with cisplatin, at 0.5 µM
# [22] = measured here: combination with cisplatin, at 5 µM
smiles,measurement,setting,value
C[C@]12CC[C@H](O)CC1=CC[C@@H]1[C@@H]2CC[C@]2(C)C(=O)CC[C@@H]12,fluorescence ratio,[1],0.94 (inactive)
same,inhibition,[2],0.66% (inactive)
same,inhibition,[3],-2.76% (inactive)
same,fluorescence ratio,[4],0.97 (inactive)
c1ccc(C2CC2)c(OCC2=NCCN2)c1,fold fluorescence,[5],4.38 [at 231.2 µM] (inactive)
O=C(NC(=O)c1c(F)cccc1F)Nc1cc(Cl)c(OC(F)(F)C(F)C(F)(F)F)cc1Cl (stereo unspecified),activity remaining,[6],94.5% (inactive)
CCCCC/C=C\C/C=C\C/C=C\C/C=C\CCCC(=O)NCC(=O)O,fold fluorescence,[5],3.73 (inactive)
Cn1c(CCCC(=O)O)nc2cc(N(CCCl)CCCl)ccc21,inhibition,[7]; at 0.5 µM,-36.7% (inactive)
same,inhibition,"[7]; measured here: combination with BGB IC40, at 0.05 µM",-23.8%
same,inhibition,[7]; [21],-14.3%
same,inhibition,[7]; [22],-23.5%
same,inhibition,[8]; at 0.5 µM,-98.8% (inactive)
same,inhibition,"[8]; measured here: combination with BGB at IC20, at 0.5 µM",-103%
same,inhibition,"[8]; measured here: combination with cisplatin at IC20, at 0.5 µM",-129%
same,inhibition,[9]; at 0.5 µM,-13.4% (inactive)
same,inhibition,"[9]; measured here: combo with BGB at IC20, at 0.5 µM",-11.1%
same,inhibition,"[9]; measured here: combo with cisplatin at IC20, at 0.5 µM",-20.4%
same,inhibition,[10]; at 0.5 µM,-2.34% (inactive)
same,inhibition,"[10]; measured here: inhibition with BGB combination, at 0.05 µM",-13.2%
same,inhibition,"[10]; measured here: inhibition with cisplatin combination, at 0.05 µM",-10.4%
same,inhibition,[11]; at 0.5 µM,-14.6% (inactive)
same,inhibition,[11]; [21],-2.61%
same,inhibition,[11]; [22],-14.7%
same,inhibition,"[12]; BGB combination, concentration series, at 5 µM",-2.78%
same,inhibition,[12]; at 0.5 µM,-6.91% (inactive)
same,inhibition,"[12]; cisplatin combination, concentration series, at 5 µM",-6.97%
same,inhibition,[13],-9.57% (inactive)
same,inhibition,[13]; measured here: combo with BGB IC20,-2.95%
same,inhibition,[13]; measured here: combo with cisplatin IC20,-20%
same,inhibition,[14]; at 0.5 µM,-2.17% (inactive)
same,inhibition,"[14]; cisplatin combo, at 5 µM",-2.69%
same,inhibition,"[14]; measured here: BGB IC40 combination, at 0.05 µM",14.5%
same,inhibition,[14]; [21],15.5%
same,inhibition,"[14]; single agent, at 5 µM",-39.8%
same,inhibition,[15]; at 0.5 µM,-50.3% (inactive)
same,inhibition,"[15]; measured here: with BGB IC20 combination, at 0.5 µM",-68.1%
same,inhibition,"[15]; measured here: with cisplatin IC20 combination, at 0.5 µM",-41.4%
same,inhibition,"[15]; single agent, at 0.05 µM",2.56%
same,inhibition,"[15]; single agent, at 5 µM",-15.4%
COP(=S)(OC)Oc1ccc(Sc2ccc(OP(=S)(OC)OC)cc2)cc1,activity remaining,[6],118% (inactive)
CN(C)C(=S)SSC(=S)N(C)C,inhibition,[16],37.5%
same,score,[17],0.02
same,rescue above control,[18],2.19
same,cytochrome c release ratio,[19],3.47
same,inhibition of aggregation,[20],-16.7%
same,activity remaining,[6],97.7% (inactive)
Clc1ccc(COC(Cn2ccnc2)c2ccc(Cl)cc2Cl)c(Cl)c1 (stereo unspecified),inhibition,[16],16.3%
same,score,[17],-0.06
same,rescue above control,[18],0
same,cytochrome c release ratio,[19],0.32
same,inhibition of aggregation,[20],80.3%
same,fluorescence ratio,[1],0.96 (inactive)
same,inhibition,[2],6.82% (inactive)
same,inhibition,[3],4.86% (inactive)
same,fluorescence ratio,[4],0.93 (inactive)
same,activity remaining,[6],98.2% (inactive)

# From PubChem BioAssay
